Assay outcomes as filed in PubChem.
Tau fibril FP: qHTS for Inhibitors of Tau Fibril Formation, Fluorescence Polarization. Microtubule-associated protein tau (Homo sapiens), P10636. Potency, µM (highest dose often 57.7 µM), for inactives: top-dose activity, negative = inhibition, usual class: inhibitors. K18 P301L tau heparin fibrillization, Alexa594 FP, 6 h. 0.39% of 280,000 active; further: potency means the concentration at half of the fitted maximal effect; nearly all actives have a fitted effect of over 55% in size
Target sequence (P10636 561-689 P618L limits assumed): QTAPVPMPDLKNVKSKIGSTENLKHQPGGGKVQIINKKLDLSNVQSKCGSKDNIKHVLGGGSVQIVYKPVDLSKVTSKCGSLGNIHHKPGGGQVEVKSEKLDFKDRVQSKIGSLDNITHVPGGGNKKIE
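Human K18 P301L fragment (15 uM unlabeled plus 0.24 uM Alexa 594-labeled) in 100 mM sodium acetate pH 7 with compound, aggregation induced by 20 uM heparin for 6 hr at 37 C. ThT (30 uM) added for 1 hr, then Alexa 594 FP read.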
Tau fluor counter: Counterscreen qHTS for Inhibitors of Tau Fibril Formation, Fluorescence Polarization; tau K18 P301L Alexa594 fluorescence, heparin fibrillization; Potency, µM (top dose mostly 57.7 µM), without a hit: top-dose activity change, negative = decrease; 0.93% of 280,000 active; further: potency means the concentration at half of the fitted maximal effect; nearly all actives have a fitted effect of over 55% in size
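Human K18 P301L tau (15 uM unlabeled plus 0.24 uM Alexa 594-labeled, final) in 100 mM sodium acetate pH 7 was mixed with compound and 20 uM heparin and incubated 6 hr at 37 C.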
JMJD2E inh: qHTS Assay for Inhibitors of Human Jumonji Domain Containing 2E (JMJD2E) | JMJD2E catalytic domain, FDH-coupled NADH fluorescence (FDH is formaldehyde dehydrogenase) | Lysine-specific demethylase 4E (Homo sapiens), B2RXH2 | Potency, µM (titrated, usually from 57.1 µM), for inactives: top-dose activity change, negative = inhibition, actives largely listed as inhibitors | 1.6% of 230,000 active; active means well fitted inhibition curve with a large enough effect, not every such curve was filed as active; inconclusive means small, poorly fitted or top-dose-only effect, or another doubt; inactive means no such curve, though single readings can be large or run the other way;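 further: potency means the concentration at half of the fitted maximal effect; 0% = wells with enzyme and -100% = buffer wells without enzyme; nearly all actives have a fitted effect of over 50% in size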
Target sequence (B2RXH2 1-337 limits assumed): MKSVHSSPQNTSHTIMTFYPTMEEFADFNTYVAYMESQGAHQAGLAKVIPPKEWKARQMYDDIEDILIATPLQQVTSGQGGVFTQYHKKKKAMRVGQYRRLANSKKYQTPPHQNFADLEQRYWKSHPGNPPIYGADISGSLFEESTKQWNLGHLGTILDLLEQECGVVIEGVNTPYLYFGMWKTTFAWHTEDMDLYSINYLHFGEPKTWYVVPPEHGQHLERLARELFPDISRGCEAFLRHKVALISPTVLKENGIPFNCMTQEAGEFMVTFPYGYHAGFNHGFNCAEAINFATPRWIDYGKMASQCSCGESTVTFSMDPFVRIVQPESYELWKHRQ
Tau ThT inhib: qHTS for Inhibitors of Tau Fibril Formation, Thioflavin T Binding. Potency, µM (titrated, usually from 57.4 µM), without a hit: at the top dose activity, negative = inhibition, most hits filed as inhibitors. Microtubule-associated protein tau (Homo sapiens), P10636. 2.1% of 270,000 active. AID 1460, 2008. recombinant tau K18 P301L (four-repeat tau fragment), heparin-induced fibrillization, ThT fluorescence; further: potency means the concentration at half of the fitted maximal effect; nearly all actives have a fitted effect of over 55% in size
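Aggregation was driven by heparin (20 uM final) acting on recombinant tau […] bearing P301L in 100 mM sodium acetate pH 7; fibrils were detected with Thioflavin T.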
NPSR antag: qHTS Assay for Antagonists of the Neuropeptide S Receptor: cAMP Signal Transduction. Q6W5P4. CHO-NPSR cells, cAMP TR-FRET, antagonist mode. 1% of 220,000 active. Potency, µM (doses to about 38.3 µM), for the others: at the highest dose activity change, negative = inhibition, hits mostly inhibitors; further: potency means the concentration at half of the fitted maximal effect; nearly all actives have a fitted effect of over 50% in size
PNC inhibitor: High Content Assay for Compounds that inhibit the Assembly of the Perinucleolar Compartment; 3.1% of 140,000 active; activity change (PNC), negative = inhibition, % at 10 µM; PC3M PTB-GFP, PNC prevalence imaging, 16 h; hits give low values;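 active means readout at or below -70, meaning at least 70% loss of cells showing the perinucleolar compartment, a nuclear body marking cancer cells; inconclusive means readout between -30 and a set limit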;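 further: plate controls were DMSO wells for no effect and camptothecin positive control wells for full effect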
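Compounds are pinned in duplicate onto adhered PC3M cells stably expressing GFP-tagged PTB and incubated 16 h at 37 C. Cells are then fixed, nuclei stained with Hoechst, and PNC-positive cells counted.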
* = called active by the depositor; ? = inconclusive; / = no result shown; [ ] = remark or other dose. Compounds with a hit are over-represented: about 5.1% of the library has one in this group of screens. Unless noted, the call rests on the fitted dose curve; in most records, active means well fitted curve in the direction sought with a large enough effect; inconclusive means small, poorly fitted or top-dose-only effect, or another doubt; inactive means no such curve, though single readings can be large; an effect the other way counts as inactive or inconclusive. Unless noted, on the % scale 0 is the no-effect control and ±100 the full control effect.

SMILES	Tau fibril FP	Tau fluor counter	JMJD2E inh	Tau ThT inhib	NPSR antag	PNC inhibitor
O=C(CSc1nccn1-c1ccc(Cl)cc1)Nc1cccc2ccccc12	-6%	-25%	/	-9%	/	/
Cc1noc(Cn2c(=O)c3ccccc3n(CC(=O)Nc3ccc(F)cc3F)c2=O)n1	2%	-2%	/	0%	/	/
Cc1sc2nc(C(C)C)nc(SCC(=O)N3c4ccccc4CC3C)c2c1C (stereo unspecified)	-7%	-15%	10%	?	?	-97*
O=C(Nc1ccc2nc(-c3ccc(Br)o3)[nH]c2c1)c1cccs1	5%	?	-6%	?	-16%[46.1 µM]	26
Clc1ccc(-c2csc(N/N=C/c3ccc4c(c3)OCO4)n2)cc1	-2%	11µM*[quencher]	?	8.9µM*	-3%	42
COc1ccc(NC(=S)Nc2ccc(OCc3ccccc3)cc2)cc1OC	18%	25µM*[quencher]	5%	?	-20%	80
CCC1SC(N)=NC1=O (stereo unspecified)	-2%	2%	5%	2%	2%[46.1 µM]	-90*
COc1ccc(N2CCN(C(=O)CCS(=O)(=O)c3cccc4nsnc34)CC2)cc1	-3%	-16%	-6%	?	19%	-85*
O=C1/C(=C\c2ccccn2)SC(=S)N1Nc1ncc(C(F)(F)F)cc1Cl	?	-29%	-1%	28µM*	?	81
COc1ccc2c(Sc3ccccc3)c(C(=O)NCc3ccc(OC(C)C)cc3)[nH]c2c1	-5%	?	/	-5%	/	/
COc1ccc(-c2[nH]c(-c3ccc(SC)cc3)nc2SCC(=O)Nc2nccs2)cc1	8%	7.1µM*[quencher]	?	?	-11%	10
CCOC(=O)c1cc2c(=O)n3ccccc3nc2n(CC2CCCO2)c1=NC(=O)c1cccc(C)c1 (stereo unspecified)	5%	-8%	/	-10%	/	/
Cc1cc(O)c(Oc2cc(C)cc(O)c2O)c(O)c1	?	?	13µM*	5.6µM*	-36%	/
Cc1ccc(NC(=O)CN2C(=O)CCc3cc(S(=O)(=O)N4CCOCC4)ccc32)cc1F	-14%	-16%	/	2%	/	/
O=[N+]([O-])c1cc(Br)c(O)c(C=Nc2ccc(N3CCOCC3)cc2)c1	2%	5%	3%	10%	-22%	/
CN1CCc2nc(SCC(=O)Nc3cccc(F)c3)c(C#N)c(-c3cccs3)c2C1	-13%	16µM*[quencher]	?	14µM*	?	14
O=C(Nc1cccc2cccnc12)c1cccnc1	0%	-3%	-4%	-2%	-1%[46.1 µM]	-85*
Oc1ccc(NCc2ccc(OCc3ccccc3)cc2)cc1	-7%	?	/	?	/	/
Cc1ccccc1CN1C(=O)c2ccccc2S(=O)c2ccc(C(=O)NCc3ccc4c(c3)OCO4)cc21 (stereo unspecified)	-11%	-22%	/	-1%	/	/
Cc1cccc(NC(=O)CC2Nc3cccc4cccc(c34)NC2=O)c1 (stereo unspecified)	1%	8.9µM*[quencher]	?	?	1%[46.1 µM]	-9
COc1cc(NS(=O)(=O)c2ccc(NC(=S)NC(=O)c3ccco3)cc2)nc(OC)n1	-2%	?	-4%	/	-19%	/
COc1ccccc1CNC(=O)C1CCN(Cc2nc(-c3ccc(OC)c(OC)c3)oc2C)CC1	-1%	-13%	/	-12%	/	/
O=C(Nc1cccc(O)c1)N1CCOCC1	-1%	-3%	-2%	2%	-9%[46.1 µM]	-100*
CCc1ccc(NC(=O)N(Cc2cn(CC)c3ccccc23)C2CCCCC2)cc1	-7%	-11%	/	-17%	/	/
Cc1ccc2nc(SCC(=O)Nc3ccc(F)cc3F)[nH]c2c1	-15%	-28%	-8%	-12%	10%	/
Oc1ccc(/C=N/n2c3ccccc3c3ccccc32)cc1	?	14µM*[quencher]	-8%	35µM*	-17%[46.1 µM]	-8
